This note sets out measurements from PubChem BioAssay AID720513 (Broad Institute, 2013).

The campaign covered roughly 2,100 compounds. About 480 (23%) were called active. Inconclusive results (about 5%) are left out.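 Rule for the calls: active = fitted curve reaches 40% activation at or below the top valid concentration, in every replicate test; inconclusive = replicate tests disagree on the call; inactive = the rest, including activity in the opposite direction.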 A selection follows. Entries with a potency or affinity are not part of this list.

The experiment in a line: activators raising PGC1a acetylation in cells, dose response, cell-based, cherry-picked samples, set 6 (AID 720513).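 Note: cells made to overexpress flag tagged PGC1a plus GCN5 acetyltransferase by viral infection.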 The following applies: U2OS PGC1a acetylation AlphaLISA, overnight, 0 = neutral, -100 = inhibitor control; series mostly up to 19.5 µM.
With `C[C@@H]1CN([C@@H](C)CO)C(=O)CCCn2cc(nn2)CO[C@H]1CN(C)Cc1ccc2c(c1)OCO2`, the molecule was called inactive.

Consider `O=C(C[C@@H]1C=C[C@@H](NC(=O)CN2CCOCC2)[C@H](CO)O1)NC1CCCCC1`, for which the molecule was classed as inactive.

On to `CSc1nc(SC)c2c3c(oc2n1)COC(C)(C)C3`, for which the result was inactive.

For the molecule `COCC#Cc1ccc2c(c1)O[C@H](CN(C)C(=O)CN(C)C)[C@@H](C)CN([C@@H](C)CO)S2(=O)=O`, the molecule was classed as inactive.

Turning to `CCC(=O)N1CCc2cc(OC)c(OC)cc2C1COc1ccc(C(=O)OC)cc1` (stereo unspecified), the outcome was inactive.

`CCC(=O)N(C)C[C@@H]1Oc2ncc(C#CCc3ccccc3)cc2C(=O)N([C@H](C)CO)C[C@@H]1C`: the molecule was classed as inactive.

In the case of `C[C@@H]1CN([C@H](C)CO)C(=O)c2cccc(NC(=O)c3nc4ccccc4s3)c2O[C@@H]1CN(C)CC1CCCCC1`, the outcome was inactive.

For the molecule `C[C@H]1CN([C@@H](C)CO)C(=O)c2cccc(NC(=O)c3nc4ccccc4s3)c2O[C@H]1CN(C)Cc1ccc(C(=O)Nc2ccccc2N)cc1`, the molecule was classed as inactive.

Take `CN(c1ccccc1)S(=O)(=O)c1ccc(Cl)nc1`: the outcome was inactive.

For `O=C(/C=C/c1ccccc1)CC(O)(c1ccccc1)C(F)(F)F` (stereo unspecified), the molecule was classed as inactive.

Turning to `CCN(CC)S(=O)(=O)c1ccc(C(=O)N(c2ccccc2)C2C=CS(=O)(=O)C2)cc1` (stereo unspecified), the result was inactive.

As for `CNC[C@@H](CC1CCCCC1)NC[C@H](CC(C)C)NCCc1cccc(C(F)(F)F)c1`, the outcome was inactive.

In the case of `Cc1cc(NS(=O)(=O)c2ccc(NC(=O)COc3c(C)cc(Br)cc3C)cc2)no1`, the outcome was inactive.

Consider `Cc1nnc2sc(-c3ccc(NC(=O)c4ccc(-c5ccc(Cl)cc5Cl)o4)cc3)nn12`, for which the call was inactive.

In the case of `CCN(CC(=O)NCc1ccc(Cl)cc1)C(=O)CSCC(=O)Nc1ccc(C)cc1`, the call was inactive.

As to `CCC(=O)NCc1c(C)c(C)n(Cc2ccccc2)c1-n1cccc1`, the molecule was called inactive.

`Cc1ccc(S(=O)(=O)OCCC2=CC(=O)CCN2Cc2ccccc2)cc1`: the outcome was inactive.

Turning to `COc1ccc(S(=O)(=O)N2CCCCN3[C@@H](CO)[C@@H](c4ccc(C5=CCCCC5)cc4)[C@@H]3C2)cc1`, the molecule was called inactive.

Regarding `Cc1ccc(S(=O)(=O)N2CCCCC2C(=O)O)cc1` (stereo unspecified), the molecule was called inactive.

As to `CN(C)CC(=O)N[C@H]1CC[C@H](CCNC(=O)Nc2ccc(Cl)cc2)O[C@H]1CO`, the molecule was called inactive.

Consider `CCCc1nnc(NC(=O)CN2CCOCC2)s1`, for which the molecule was classed as inactive.

`CCOC(=O)N1CCN(C(=O)c2cc(S(=O)(=O)N3CCCC3)cn2C)CC1`: the molecule was called inactive.

Regarding `CNC[C@@H]1Oc2cc(C#CCC3CCCC3)ccc2S(=O)(=O)N([C@H](C)CO)C[C@H]1C`, the molecule was classed as inactive.

Turning to `O=C(N/N=C/C=C\c1ccccc1[N+](=O)[O-])c1cccnc1`, the call was inactive.

Take `COc1ccc(-c2noc(CCC(=O)N3CCN(c4cccc(C)c4C)CC3)n2)cc1`: the molecule was classed as inactive.

Consider `COc1ccc(COc2cc(-c3cccc(OC)c3)nc3ccc(NC(=O)c4cccnc4)cc23)cc1`, for which the molecule was classed as inactive.

`CC(=O)N1N=C(c2ccco2)CC1c1ccco1` (stereo unspecified): the molecule was called inactive.

As for `CCC1SC2=NC(C)=C(C(=O)OC)C(c3cccs3)N2C1=O` (stereo unspecified), the molecule was called inactive.

As to `COc1ccc(S(=O)(=O)N[C@@H]2CC[C@H](CCNC(=O)c3ccccc3F)O[C@H]2CO)cc1`, the call was inactive.

Take `O=c1c(Cl)c(Cl)cnn1Cc1nnc(-c2ccc(Cl)cc2)o1`: the outcome was inactive.

For `CCC(=O)N(C)C[C@@H]1Oc2cc(C#Cc3cccnc3)ccc2S(=O)(=O)N([C@H](C)CO)C[C@H]1C`, the result was inactive.

With `C=CCc1ccc(OCCCCNC(C)CC)c(OC)c1` (stereo unspecified), the result was inactive.

As to `O=C1CN(C(=O)Cn2ncc(Cl)c(Cl)c2=O)c2ccccc2N1`, the result was inactive.

As to `CSCC(O)Cn1[nH]c(=O)c2cc(Cl)c(Cl)cc2c1=O` (stereo unspecified), the molecule was called inactive.

As for `Cc1cc(S(=O)(=O)NC(C)C)ccc1OCC(=O)Nc1ccc2c(c1)OCCO2`, the result was inactive.

On to `O=C(/C=C/c1ccccc1)CC(O)(c1ccccc1)C(F)(F)C(F)F` (stereo unspecified), for which the result was inactive.

Take `Cc1ccc(C2CC2c2n[nH]c(=S)n2-c2ccc(Cl)cc2)cc1` (stereo unspecified): the molecule was called inactive.

Regarding `O=C(Nc1ccccc1)c1nnsc1S(=O)c1ccc(Cl)cc1` (stereo unspecified), the molecule was called inactive.

For `CCCNC(=O)c1nnsc1S(=O)c1ccc(Cl)cc1` (stereo unspecified), the molecule was called inactive.

On to `Cc1ccc(-n2nc3ccc(N)cc3n2)cc1`, for which the molecule was classed as inactive.

As to `CCC(=O)N(C)C[C@@H]1Oc2ncc(-c3ccc(C(=O)N(C)C)cc3)cc2C(=O)N([C@H](C)CO)C[C@@H]1C`, the molecule was classed as inactive.

Take `COc1ccc(OCC(=O)NNC(=O)c2c(-c3ccccc3Cl)noc2C)cc1`: the molecule was classed as inactive.

For the molecule `CSc1n[nH]c(NC(=O)c2c(-c3c(Cl)cccc3Cl)noc2C)n1`, the result was inactive.

As to `O=C(O)COc1ccc(/C=C2/SC(=S)N(Cc3ccccc3)C2=O)cc1`, the result was inactive.

Turning to `CNC[C@@H](Cc1ccccc1)NC[C@@H](CC1CCCCC1)NCCCc1ccccc1`, the result was inactive.

Regarding `CCOC(=O)C1CCN(Cc2ccc(O)c3ncccc23)CC1`, the call was inactive.

In the case of `Cc1cccc(NS(=O)(=O)c2cccc(C(=O)NCC(c3ccco3)N3CCCCC3)c2)c1` (stereo unspecified), the outcome was inactive.

For `COc1ccc(C(=O)C(CN2CCCC2)c2ccccc2)cc1` (stereo unspecified), the outcome was inactive.

On to `CC(C)c1ccc(S(=O)(=O)N(C)C2(C)CCS(=O)(=O)C2)cc1` (stereo unspecified), for which the outcome was inactive.

With `CCCOc1cccc(C(=O)Nc2cc(NC(=O)c3ccco3)ccc2OC)c1`, the outcome was inactive.

As to `CN(C)S(=O)(=O)N1CCC(Cc2ccccc2)CC1`, the molecule was classed as inactive.

For `CCCCNC(=O)c1ccc(CS(=O)(=O)c2ccccc2OC)o1`, the call was inactive.

`O=C(Nc1ccc(F)cc1)N1CC(=O)N2[C@@H](CO)[C@@H](c3ccc(-c4ccccc4)cc3)[C@@H]2C1`: the molecule was called inactive.

Turning to `CC(C)c1ccc(CNc2ccc([N+](=O)[O-])cn2)cc1`, the call was inactive.

Regarding `COc1ccc(-c2ccc(OC)cc2C(=O)O)cc1`, the outcome was inactive.

On to `Cc1nc(NCCc2ccccc2)c2nnn(Cc3ccccc3Cl)c2n1`, for which the outcome was inactive.

Regarding `CSc1ncccc1C(=O)N1CCN(C(=O)c2ccccc2)CC1`, the result was inactive.

For the molecule `O=C(NC1CCCCCCC1O)c1ccccc1` (stereo unspecified), the outcome was inactive.

Take `CO[C@@H]1CN(C)C(=O)c2cc(NC(C)=O)ccc2OC[C@@H](C)N(Cc2ccccc2C(=O)O)C[C@@H]1C`: the call was inactive.

As for `Cc1cc(SCC(=O)NC(=O)NCc2ccco2)nc2ccccc12`, the molecule was classed as inactive.

Turning to `C=CCn1c(SCC(=O)NCc2ccccc2)nnc1-c1ccccc1O`, the call was inactive.

Take `COc1ccc(OC)c(Nc2ccc(C(=O)O)cc2[N+](=O)[O-])c1`: the call was inactive.

With `COc1ccccc1/C=C/c1nc2ccc(OC(C)=O)cc2c(=O)o1`, the outcome was inactive.

For `C[C@@H]1CN([C@@H](C)CO)C(=O)c2cc(NC(=O)c3ccncc3)ccc2O[C@@H](C)CCCCO[C@@H]1CN(C)Cc1ccncc1`, the call was inactive.

Regarding `CC(=O)Cc1nsc(NC(=O)c2cccc(F)c2)n1`, the molecule was called inactive.

Turning to `CCCN1CCN(S(=O)(=O)c2ccc3c(c2)CC(C)N3C(=O)C2CC2)CC1` (stereo unspecified), the call was inactive.

As to `c1ccc2c(-c3nn4nnnc4c4ccccc34)cccc2c1`, the result was inactive.

For `COCCCNC(=O)c1ccc(CSCc2ccc(C)cc2)o1`, the molecule was classed as inactive.

As to `COc1cccc(NC(=O)N(C)C[C@@H]2OCc3ccccc3-c3c(n(C)c4ccccc34)C(=O)N([C@@H](C)CO)C[C@H]2C)c1`, the result was inactive.

Take `C[C@@H]1CN([C@H](C)CO)C(=O)c2cc(NC(=O)Cc3cn(C)c4ccccc34)ccc2O[C@@H]1CN(C)C(=O)Nc1ccccc1`: the result was inactive.

As to `COc1ccc(-c2cnc3c(c2)C(=O)N([C@H](C)CO)C[C@@H](C)[C@@H](CN(C)C(=O)Nc2c(C)noc2C)O3)cc1`, the call was inactive.

For the molecule `O=C(C[C@@H]1CC[C@@H]2[C@H](COC[C@@H](O)CN2S(=O)(=O)c2ccc(Cl)cc2)O1)N[C@@H]1CCN(Cc2ccccc2)C1`, the molecule was classed as inactive.

As to `CC(Nc1ccccc1)c1cc(Cl)ccc1O` (stereo unspecified), the outcome was inactive.

With `O=C(c1ccc(N2CCCC2=O)cc1)N1CCCCCC1`, the call was inactive.

For `CO[C@H]1CN(C)C(=O)c2ccc(NC(=O)C3CCOCC3)cc2OC[C@@H](C)N(C)C[C@@H]1C`, the outcome was inactive.

Consider `COc1cc(NC(=O)CCN2CCN(C)CC2)cc(OC)c1`, for which the molecule was called inactive.

Take `Cc1cc(F)cc(-c2cc(C(=O)NCc3ccccc3)[nH]n2)c1`: the molecule was called inactive.

Consider `CC(/C=C1\SC(=O)N(CCCC(=O)O)C1=O)=C\c1ccccc1`, for which the molecule was classed as inactive.

With `O=C1/C(=C\c2ccco2)SC(=S)N1Cc1ccccc1`, the result was inactive.

With `O=C(CCN1C(=O)/C(=C/c2ccccc2)SC1=S)NCCCN1CCOCC1`, the molecule was called inactive.

For `CCOc1c(Br)cc(/C=C2/SC(=O)N(CC(=O)N3CCCC3)C2=O)cc1OC`, the outcome was inactive.

For `O=S(=O)(NCCSc1ccc(Cl)cc1)c1ccc(F)cc1`, the molecule was called inactive.

For `Cc1ccc(-c2ccc3c(c2)O[C@@H](CN(C)C(=O)C2CCCCC2)[C@H](C)CN([C@H](C)CO)S3(=O)=O)cc1`, the result was inactive.

With `COc1ccc(NC(=O)N[C@H]2CC[C@H](CCn3cc(-c4ccccc4F)nn3)O[C@@H]2CO)cc1`, the result was inactive.

Take `O=C(O)c1cccn1Cc1ccccc1F`: the molecule was classed as inactive.

For `Cc1c(CNCCc2ccc(Cl)cc2)c(C(=O)O)c(C)n1-c1ccccc1`, the result was inactive.

Consider `C[C@@H]1CCCCO[C@H](CN(C)Cc2ccc(C(F)(F)F)cc2)[C@H](C)CN([C@H](C)CO)C(=O)c2cc(NC(=O)Cc3ccccc3)ccc2O1`, for which the molecule was called inactive.

With `CC(C)NC(=O)c1c(O)c2ccccc2[nH]c1=O`, the molecule was called inactive.

With `COc1ccc(S(=O)(=O)N(C)C[C@@H]2Oc3ccc(NS(=O)(=O)c4cn(C)cn4)cc3C(=O)N([C@H](C)CO)C[C@@H]2C)cc1`, the molecule was classed as inactive.

As for `Cc1cc(NS(=O)(=O)c2ccc(NC(=O)CCCOc3ccccc3)cc2)no1`, the call was inactive.

As to `CCOc1ccc(S(=O)(=O)/N=C(/Nc2ccc(C(C)=O)cc2)c2ccccc2)cc1`, the molecule was classed as inactive.

For `NC(=NC(=O)c1ccccc1)N1CCOCC1`, the molecule was called inactive.

For the molecule `Cc1ccccc1Nc1ncnc2c1cnn2-c1ccccc1`, the result was inactive.

As to `O=C(c1ccc(F)cc1)N(C(=O)c1ccc(F)cc1)c1ncccn1`, the outcome was inactive.

`O=S(=O)(c1ccc(Br)cc1)n1ccc2ccccc21`: the result was inactive.

Regarding `COC(=O)Nc1ccc(S(=O)(=O)N(CCO)CC(F)(F)C(F)F)cc1`, the call was inactive.
